# Hits are enriched below; roughly 3.3% of the tested compounds scored in any of these assays.
# S16 viability – toxic to S16 Pmp22-F2sN Schwann cells. AID 1508642. S16 Pmp22-F2sN Schwann cells viability, CellTiter-Glo, 24 h. 43,000 compounds, 0.48% hits. Potency, µM (series often up to 57.5 µM), for the others: at the highest dose activity change, negative = cytotoxicity, most hits filed as cytotoxic; also: % is scaled to controls: 0 for no effect and ±100 for the full control effect; nearly all actives have a fitted effect of over 65% in size
#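 Seed 500-1,000 S16 Pmp22-F2sN cells per well in phenol-red-free DMEM with 10% heat-inactivated FBS; pin-add 23 nL compound; incubate 24 h at 37C; add CellTiter-Glo, wait 15 min protected from light; read luminescence.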
# HTT-AS act – activators of huntingtin-antisense promoter activity; HEK293 HTT-AS promoter firefly luciferase reporter, 24 h; response scale: percent change from vehicle, -100% = no light; Potency, µM (highest dose often 57.5 µM), inactives show at the highest dose activity change, positive = activation, hits mostly activators; 48,000 compounds, 0.24% hits; AID 1508624; also: nearly all actives have a fitted effect of over 55% in size
#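 HEK293 luciferase promoter-reporter cells (2,500/well) plated 24 h, then compounds added at up to 57.5 uM final for 24 h at 37 °C. Firefly luminescence by Dual-Glo, normalized to vehicle (0%) and zero RLU (-100%).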
# FH mod – Identification of activators of human fumarate hydratase by quantitative high-throughput screening; Fumarate hydratase, mitochondrial (Homo sapiens), P07954; FH coupled MDH/diaphorase resazurin fluorescence, 15 min; Potency, µM (highest dose often 79.9 µM), for inactives: at the top dose activity change, negative = inhibition, most hits filed as inhibitors; 54,000 compounds, 0.22% hits; AID 1347055, 2019; also: % is scaled to controls: 0 for no effect and ±100 for the full control effect; the screen sought activators but most active calls are inhibition curves; nearly all actives have a fitted effect of over 45% in size
# Target sequence (P07954 whole entry, looked up): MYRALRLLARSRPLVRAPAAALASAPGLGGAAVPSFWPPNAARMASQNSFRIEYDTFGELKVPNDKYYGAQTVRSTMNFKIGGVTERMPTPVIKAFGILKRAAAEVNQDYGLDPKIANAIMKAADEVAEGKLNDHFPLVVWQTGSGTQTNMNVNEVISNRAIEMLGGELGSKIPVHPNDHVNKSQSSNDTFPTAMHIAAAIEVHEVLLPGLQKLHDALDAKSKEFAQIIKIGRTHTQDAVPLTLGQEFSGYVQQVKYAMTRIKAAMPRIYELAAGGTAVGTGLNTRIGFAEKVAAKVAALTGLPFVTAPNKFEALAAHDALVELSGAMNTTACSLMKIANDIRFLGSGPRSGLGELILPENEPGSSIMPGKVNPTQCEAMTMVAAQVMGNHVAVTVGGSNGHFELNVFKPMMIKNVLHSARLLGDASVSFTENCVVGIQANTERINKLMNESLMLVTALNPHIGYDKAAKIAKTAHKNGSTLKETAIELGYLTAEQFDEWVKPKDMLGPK
# HTT promoter inh – inhibitors of huntingtin promoter activity | Potency, µM (titrated, usually from 57.5 µM), inactives show at the top dose activity change, negative = inhibition, usual class: inhibitors | AID 1508623 | HEK293 HTT promoter firefly luciferase reporter, 24 h | 48,000 compounds, 0.93% hits; also: nearly all actives have a fitted effect of over 50% in size
#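 Firefly luciferase signal from promoter-reporter HEK293 cells was scaled between vehicle (0%) and zero RLU (-100%). Compounds were tested at final concentrations of up to 57.5 uM over 24 h at 37 degrees C. PTC124 at 50 uM final served as control inhibitor.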
# PMP22 txn – modulates PMP22 transcription in S16 Schwann cells | S16 Pmp22-F2sN Schwann cells (luciferase reporters placed in the Pmp22 gene), FLuc/NLuc coincidence luminescence, 24 h | Potency, µM (series often up to 57.5 µM), for the others: at the highest dose activity change, negative = inhibition, actives largely listed as inhibitors | 43,000 compounds, 2% hits; active = clear falling dose curves in both reporters; inconclusive = both reporters move, but less clearly or upward; inactive = either reporter flat; the % is the NLuc reporter signal; also: % is scaled to controls: 0 for no effect and ±100 for the full control effect
#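 Rat S16 Pmp22-F2sN cells, 500-1,000/well in phenol red-free DMEM + 10% FBS, compound-treated 24 h (37C, 5% CO2). Luminescence: FLuc read, Stop&Glo added, NLuc read.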
# mTORC1 inh – inhibitors of mTORC1 signaling in Tsc2-/- p53-/- MEF cells; Potency, µM (highest dose often 38.3 µM), for the others: top-dose activity change, negative = inhibition, usual class: inhibitors; 44,000 compounds, 0.78% hits; Tsc2-/- p53-/- MEF, phospho-rpS6 immunofluorescence/PI, 24 h;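 also: plate controls were DMSO for no effect and rapamycin for full effect; nearly all actives have a fitted effect of over 50% in size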
#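 Readout is phospho-S6 Alexa 488 signal normalized to PI per well, reported as % active cells with thresholds set from rapamycin (7.5 nM) and DMSO controls. Cells: Tsc2-/-, p53-/- MEFs, 24 hrs compound at 37 C; PI cell number serves as viability.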
# Numbers without * were called inactive; ? = inconclusive; / = no result given; ! = a repeat was not active; [ ] = remark or other dose. Unless noted, calls follow the shape of the dose curve; as a rule, active = well fitted curve in the direction sought with a large enough effect; inconclusive = small, poorly fitted or top-dose-only effect, or another doubt; inactive = no such curve, though single readings can be large; an effect the other way counts as inactive or inconclusive. Potency is read from the fitted curve at half-maximal effect.
SMILES,S16 viability,HTT-AS act,FH mod,HTT promoter inh,PMP22 txn,mTORC1 inh
Cc1cc(=O)n(CC(=O)N2CCN(c3ccccc3F)CC2)c2c1c(C)nn2C,-5%,-54%,2%,20µM*,?,?
CCS(=O)(=O)c1oc(-c2ccc(F)cc2)nc1S(=O)(=O)c1ccccc1,3.2µM*,-94%,-3%,?,2.5µM*,0.13µM*
COc1cc(CNc2ccc3[nH]c(=O)[nH]c3c2)cc(Cl)c1OCc1ccc(F)cc1,-18%,-13%,35µM*,-13%,?,0%
Cc1cc(N2CCN(C)CC2)nc2ccc(NC(=O)Nc3cccc(Cl)c3)cc12,25µM*,-1%,-10%,7%,?,?
C=CC1(C)C=C2C(=O)OC(=O)C3=C(CCCC3(C)C)C2(O)CC1 (centres undefined),/,/,4%[53.3 µM],/,/,/
CC(C)CCNC(=O)C1CCN(C(=O)c2cc3sccc3n2Cc2ccc(Cl)cc2)CC1,?,-62%,-21%,25µM*,?,-10%
CC(C)OCCCNc1sc(S(=O)(=O)c2ccccc2)nc1S(=O)(=O)c1ccc(Cl)cc1,-13%,-11%,-9%,?,?,-13%
Cc1ccc(C2=CC(c3ccc(Cl)cc3)n3nc(-c4ccc(C)cc4)nc3N2)cc1 (centres undefined),?,-33%,-13%,?,?,-9%
CCc1nn(CC(=O)NCc2ccccc2Cl)c(=O)c2cccn12,2%,-1%,-14%,-3%,3%,2.6µM*
Cc1cccc(N2CCN(C(=O)C3CCN(C(=O)c4cc5sccc5n4C)CC3)CC2C)c1 (centres undefined),?,-55%,-15%,22µM*,?,0%
CC(=O)N1c2ccc(S(=O)(=O)NCC3CCC(C(=O)Nc4ccc(C)c(C)c4)CC3)cc2CC1C (centres undefined),-25%,-12%,-17%,-2%,?,-21%
CC(C)NC(=O)C1CCC(Cn2c(=O)c3sccc3n(CC(=O)Nc3ccccc3)c2=O)CC1 (centres undefined),25µM*,-15%,-7%,-12%,?,1%
COc1ccccc1Nc1nn2c(=O)c3ccc(C(=O)NCc4ccc(F)cc4)cc3nc2s1,14µM*,-53%,5%,?,4.6µM*,-10%
CNS(=O)(=O)c1ccc2c(c1)/C(=C/c1[nH]c3c(c1CCCN1CCN(C)CC1)CCCC3)C(=O)N2,/,/,26%,/,/,/
CS(=O)(=O)N(CC(=O)NCCc1ccccc1)c1cc(C(F)(F)F)ccc1Cl,-2%,-13%,0%,-10%,16%,6.6µM*
O=C(Cn1cc(S(=O)(=O)Cc2cccc(Cl)c2)c2ccccc21)Nc1ccccc1C(F)(F)F,?,-13%,-7%,-12%,?,18µM*
CC(C/C=C/C(C)(C)O)C1CCC(C)(O)C(O)C1 (centres undefined),/,/,10%,/,/,/
CCCCN(C)C(=O)CSc1c2c(nc3ccc(Cl)cc13)CCCC2,-3%,-17%,-10%,-9%,?,18µM*
CCCCc1c(C)nc2c(-c3ccc(Cl)cc3)c(C)[nH]n2c1=O,5µM*,-21%,11%,-15%,11µM*,10%
CC(=O)O[C@H]1C[C@@H](O)C(C)(C)C2C[C@@H](OC(C)=O)[C@@]3(C)C4=CCC(C(CO)CC(O)C5OC5(C)C)[C@]4(C)CCC3[C@]21C (some centres undefined),/,/,-4%[20.6 µM],/,/,/
COc1ccc(Cl)cc1NS(=O)(=O)c1cc(Br)cc2c1N(C(=O)C1CC1)CC2,3%,-37%,-9%,?,-44%,-12%
O=C(Nc1ccc2oc(-c3cc(Br)ccc3Cl)nc2c1)c1ccc2ccccc2c1,22µM*,-36%,-28%,?,?,-14%
C=C(C(=O)OC)[C@]12O[C@@](C)(CC[C@@]3(O)/C(=C\C)C(=O)O[C@]3(C)C[C@@H]1OC(=O)C(CO)CN1CCCC1C(=O)O)CC2=O (some centres undefined),/,/,-2%[20.6 µM],/,/,/
Cc1c(C(=O)Nc2ccc(Oc3ccnc4[nH]cc(-c5ccccc5)c34)c(F)c2)c(=O)n(-c2ccc(F)cc2)n1C,/,/,-11%,/,/,/
COc1ccccc1-c1c(C)nn2c(N3CCN(c4ccc(Cl)cc4)CC3)cc(C)nc12,-3%,-20%,-8%,-9%,-23%,5%
